According to ChEMBL document CHEMBL4513216, “Probing the Open Global Health Chemical Diversity Library for Multistage-Active Starting Points for Next-Generation Antimalarials” (ACS Infect Dis, 2020):
Among all 65,000 compounds or so, about 2,100 (3.2%) showed an effect of 50% or more. The median lay at about -52%. This excerpt belongs to a sample that is enriched for strong results.

Each molecule was assayed on Plasmodium falciparum (assay: Screen against P. falciparum Asexual Blood Stage (ABS), at 5uM). Conditions: tested at 5 uM.
Format: functional, Dd2

Structure (SMILES)	INHIBITION [%]
OCC1(Cc2ccccc2F)CCCN(c2ccc3ccccc3n2)C1 (stereo unspecified)	-37.1
CC(O)CN1CCC(CNCc2ccccc2Cl)CC1 (stereo unspecified)	44.5
COc1ccccc1N1CCC(CNCc2cccc(OC)c2OC)C1 (stereo unspecified)	57
CCN1CCN(S(=O)(=O)c2cc(C)c(Cl)cc2Cl)CC1	64.3
CN(CC(=O)NCC1CCCO1)Cc1nc2c(s1)CCCC2 (stereo unspecified)	-39.8
Cc1nn(CCO)c(C)c1CNC1CCCCc2ccccc21 (stereo unspecified)	-4.05
CN1CCC2(CC1)CN(C(=O)c1cccnc1)c1ccc(Cl)cc12	57.5
COC(=O)CNCC1(O)CCCN(Cc2cccc(F)c2F)C1=O (stereo unspecified)	-51
COCCN1C[C@@H]2CN(C(=O)[C@H]3CCCO3)C[C@@H]2C1=O	-135
CC(C)c1noc(CN(Cc2ccccc2)C2CC2)n1	-119
CN(C)c1nc(O)cc(C2CCN(C(=O)Cc3ccccn3)C2)n1 (stereo unspecified)	-107
CCc1nc(C2CCCN2Cc2nnc(C3CCC3)o2)no1 (stereo unspecified)	-88
O=C1N(Cc2cccc(F)c2F)CCCC1(O)CNC1CCCC1 (stereo unspecified)	60.2
COc1ccc(F)c(CN2CCCC(O)(CNCc3ncc[nH]3)C2=O)c1 (stereo unspecified)	-93.5
CCOC(=O)C1CCN(C(=O)CN2CCCC2c2ccccc2C)CC1 (stereo unspecified)	28.2
O=c1[nH][nH]c2cn(-c3ccc(Cl)cc3)c(=O)n12	-27.8
CN(C)c1cc(C(=O)N2CCCCC2Cn2cccn2)ccn1 (stereo unspecified)	-202
COc1ccccc1OCC(=O)NS(=O)(=O)c1ccc(Br)s1	-26.8
NC(=O)C1(Cc2ccc(-c3ccccc3)cc2)CCCNC1 (stereo unspecified)	61.1
O=C(NC1CCNCC1)C1(N2CCCCC2)Cc2ccccc2C1	62.9
Cn1ccnc1C(=O)N1CCC2(CCCN2CC2CC2)CC1	-104
c1ccc2c(c1)nnn2CCCNC1CCOC2(CCOCC2)C1 (stereo unspecified)	-4.37
Cc1nc(CC(=O)N2CCn3c(nnc3C(C)C)C2)cs1	51.5
CCC(C)Oc1ccc(CNCCNC(C)=O)cc1Cl (stereo unspecified)	-29.5
CC(C)(C)OC(=O)NC1CCCN(Cc2cccs2)C1 (stereo unspecified)	25.8
CN(Cc1ccco1)[C@@H]1CN(Cc2ccccn2)C[C@@H]2CCCO[C@@H]21	31.5

Structure (SMILES)	INHIBITION [%]
CSc1cccc(NC(=O)N2CCC3(CCC(=O)N(C4CC4)C3)CC2)c1	-19.6
CCS(=O)(=O)NCc1nc(C)cc(N2CCCCC2)n1	-38.7
CCS(=O)(=O)N1CCc2ccc(NC(=O)Nc3cccc(F)c3)cc21	-51.9
COc1ccc(CN2C[C@@H]3CN(Cc4cccnc4)CCO[C@@H]3C2)cc1	-76.4
CCc1cc(N2C[C@H](C3CC3)[C@@H](N)C2)nc(N2CCCC2)n1	69.6
Cc1cnn(CCNCC(O)COc2cc(Cl)ccc2Cl)c1 (stereo unspecified)	58
Cn1nc(C2CCCNC2)c2c(C(=O)NC3CC3)cc(C3CC3)nc21 (stereo unspecified)	-98.6
CC(CN1CCOCC1)n1cncc1-c1cnn(Cc2ccccc2)c1 (stereo unspecified)	-46.1
O=C(c1cccc(Cl)c1)N1CCCn2c(CN3CCCCC3)nnc2C1	10.2
O=C(c1ccc(=O)[nH]n1)N1CCCC1C1CCCC1 (stereo unspecified)	-148
CC(O)CN1CCN(Cc2csc(-c3ncccn3)n2)CC1 (stereo unspecified)	-107
CS(=O)(=O)NC[C@H]1Cn2c(-c3ccc(Cl)cc3)cnc2CO1	57.1
Cc1nccn1-c1ccc(N2CCC(NC(C)CC(C)C)CC2)cc1 (stereo unspecified)	30.2
CCOc1ccc(N2CCCN=C2NC(=O)c2ccc(Cl)cc2)cc1	-71.7
CCC1=N[C@@]2(CC[C@@H]3CN(C(=O)NCc4ccccc4C)C[C@@H]32)C(=O)N1	-16
CCN1CCCC(NC(=O)c2ccc(C)[nH]c2=O)C1 (stereo unspecified)	-166
CC(c1nc(-c2ccccc2)no1)N1CCc2c(ncn2C2CC2)C1 (stereo unspecified)	-19.5
CCc1ccccc1OCCN1C[C@@H](NS(C)(=O)=O)[C@H](C(C)C)C1	45.2
Cc1ccc(C)c(OCc2nnc(SCC3CCCN(C)C3)o2)c1 (stereo unspecified)	60.3
c1c(CN2CCCC2)nc2n1CCN(C1CCOCC1)C2	-103
O=C1COC2(CCN(Cc3ccoc3)CC2)CN1c1ccsc1	-66
NCC(c1ccccc1)N1CCc2sccc2C1 (stereo unspecified)	57.9
O=C(c1ccsc1)N1C[C@H]2CCC[C@@]2(COCc2cccnc2)C1	-29.9
CC1CCN(CC2(O)CCCN(Cc3cccc(F)c3F)C2=O)CC1 (stereo unspecified)	-71.6
Cn1cc(CN2CCOC3(CCCN(c4cccc(F)c4)C3)C2)cn1 (stereo unspecified)	-5.32
